# Source: PubChem
# CatB block – inhibitors of human cathepsin B. purified cathepsin B, fluorogenic substrate, fluorescence. inhibition, %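 (tested at 10 µM)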. 63,000 compounds, 0.1% hits; in the data active means inhibition above about 21%;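 further: 0% = enzyme with no compound and 100% = no enzyme blank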
# CatL block – blocks human cathepsin L protease activity. P07711. purified cathepsin L, fluorogenic substrate, fluorescence. inhibition, %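 (tested at 10 µM)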. 58,000 compounds, 0.17% hits. AID 460; in the data active means inhibition above about 45%;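 further: 0% = enzyme with no compound and 100% = no enzyme blank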
# Target sequence (P07711 114-288 limits assumed): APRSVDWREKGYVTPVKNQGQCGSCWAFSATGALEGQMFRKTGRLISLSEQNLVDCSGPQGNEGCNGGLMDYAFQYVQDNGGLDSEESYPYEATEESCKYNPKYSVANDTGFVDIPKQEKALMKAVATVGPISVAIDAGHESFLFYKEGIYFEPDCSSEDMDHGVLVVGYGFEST
# Target sequence (P07711 292-333 limits assumed): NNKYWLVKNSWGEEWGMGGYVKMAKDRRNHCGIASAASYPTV
# HER2 expr 66K – Her2 kinase expression inhibition. SKBR-3 HER2 protein level, AlphaScreen, 18-24 h; hits give low values. AID 645. 65,000 compounds, 0.69% hits. P04626. HER2 level % of control, % at 10 µM;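 active means HER2 level under 5% of the carrier-only control; inconclusive means no clear call, values can overlap the other calls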;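 further: 100% = DMSO carrier and 0% = 500 nM PU-H71 HSP90 inhibitor; lower value means stronger loss of Her2 protein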
# CatS inh – human cathepsin S inhibition. recombinant cathepsin S, AMC dipeptide fluorescence, pooled mixtures. P25774. AID 501. 62,000 compounds, 0.06% hits. inhibition, %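 (tested at 5 µM per compound within 10-compound mixtures)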; in the data active means inhibition above about 32%, passing the limit was not always enough; inconclusive means no clear call, values can overlap the other calls;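 further: 0% = enzyme without compound and 100% = blank without enzyme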
# Target sequence (P25774 115-331 limits assumed): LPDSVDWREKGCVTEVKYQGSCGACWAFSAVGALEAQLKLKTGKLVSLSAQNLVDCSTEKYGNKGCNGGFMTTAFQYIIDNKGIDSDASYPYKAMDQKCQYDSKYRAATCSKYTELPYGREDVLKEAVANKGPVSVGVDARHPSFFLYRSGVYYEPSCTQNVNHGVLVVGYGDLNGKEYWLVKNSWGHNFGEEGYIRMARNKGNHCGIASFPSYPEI
# CatB mixtures – human cathepsin B inhibition by mixtures | Purified cathepsin B, AMC dipeptide fluorescence, compound mixtures | inhibition, %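 (ten-compound pools at 5 µM per compound and 50 µM total)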 | 62,000 compounds, 0.06% hits | AID 488; in the data active means inhibition above about 22%, passing the limit was not always enough; inconclusive means no clear call, values can overlap the other calls;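 further: 0% = enzyme without compound and 100% = no enzyme blank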
# SKBR3 24h inh – SK-BR-3 proliferation inhibitors. SK-BR-3 viability, CellTiter-Glo ATP luminescence, 24 h; hits give low values. viability, % at 10 µM. 41,000 compounds, 0.47% hits. AID 847;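 active means viability at or below the median of all test compounds minus 3 SD, in both replicates if run twice, cut at about 45% in these data; inconclusive means duplicate replicates that disagree with each other; inactive means viability above that cutoff in every replicate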;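 further: 100% = median untreated cell wells and 0% = median positive control drug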
# The depositor's hits bear a star; ? = inconclusive; nt = no result shown. This is a sample that favours compounds with a hit; in the whole collection about 1.1% have one here.
SMILES,CatB block,CatL block,HER2 expr 66K,CatS inh,CatB mixtures,SKBR3 24h inh
N#CC1=C2SCN(c3ccccc3)CN2C(=O)CC1c1cccs1 (stereo not drawn),1,16,-20*,7,-3,92
Cn1nnnc1Sc1ncnc2scc(-c3ccccc3)c12,-5,13,0.6*,-4,-3,nt
NC(=O)CSc1nnc2n(-c3ccccc3)c(=O)c3c4c(sc3n12)CCCCC4,2,-7,11,nt,nt,32*
Cc1cc(C)n(-c2nc3ccccc3c(=O)n2OCc2ccc(F)cc2)n1,5,0,62,8,4,40*
COc1ccc(NC(=O)Cn2nnc(-c3ccccc3NC(=O)c3ccco3)n2)cc1,3,-2,59,6,0,28*
CCOc1ccccc1N1CCN(S(=O)(=O)c2cccc3nsnc23)CC1,-1,-2,92,8,-3,80
CN(C)S(=O)(=O)c1ccc(N2CCOCC2)nc1,2,-20,94,-8,4,86
Cc1ccc(C)n1-c1ccc(N2CCOCC2)nc1,2,-12,-19*,-7,1,98
COc1ccc2c(c1OC)C(=O)OC2Nc1ccccn1 (stereo not drawn),-1,0,65,-6,1,96
CCOC(=O)CSc1nnc([C@H](Cc2ccccc2)NC(=O)OC(C)(C)C)o1,5,4,79,14,7,112
Cc1cc(C)n(-c2nc3ccccc3c(=O)n2OCC(=O)OCc2ccccc2)n1,-5,-1,96,-2,2,139
Cn1nnnc1Sc1nc(-c2cccnc2)nc2ccccc12,1,4,-13*,0,3,nt
O=C1c2cccc3cccc(c23)C(=O)N1c1nncs1,2,-6,-29*,-2,3,85
CCCn1c(NC(=O)c2cccc(S(=O)(=O)N3CCCC3)c2)nc2ccccc21,4,-2,-3.3*,9,-1,nt
O=C(COc1ccccc1)Nc1nnc(-c2ccc(Cl)s2)o1,-3,nt,86,13,5,nt
Cn1cc(SCC(=O)NCc2ccc3c(c2)OCO3)c2ccccc21,2,16,115,10,-4,nt
COc1ccc(-n2c(SCC(=O)Nc3cc(C)on3)nc3c(c2=O)SCC3)cc1,-1,-1,73,5,20,nt
COc1cc2c(C#N)c(N3CCN(c4ccccc4OC)CC3)nc(N)c2c(N)n1,0,-225,-4.0*,0,5,66
CCOc1ccccc1N1CCN(Cc2ccc(OC)c(OC)c2)CC1,-5,-3,-20*,-5,4,nt
CCCCCn1c(SCC#N)nc2cc(C(=O)NCC3CCCO3)ccc2c1=O (stereo not drawn),1,6,86,-1,2,nt
CCOC(=O)CCS(=O)(=O)c1nc(-c2ccccc2)cc(C(F)(F)F)n1,-3,3,-8.7*,1,1,61
COc1ccc(S(=O)(=O)N2CCC(C(=O)N3CCCCCC3)CC2)cc1,0,-6,108,-7,1,95
Oc1cccc2ccc(Nc3ccccn3)nc12,-3,4,-20*,-12,4,nt
COc1ccc(S(=O)(=O)N2CCCN(CC(=O)Nc3ccc4c(c3)OCO4)CC2)cc1,8,2,107,18,7,89
Cc1c(NC(=O)c2cccc(F)c2)c(=O)n(-c2ccccc2)n1C,4,7,-26*,10,3,94
SMILES,CatB block,CatL block,HER2 expr 66K,CatS inh,CatB mixtures,SKBR3 24h inh
CC(C)CCN(C)C1CCN(S(=O)(=O)c2cccc(C(F)(F)F)c2)CC1,9,4,106,-4,1,nt
COC(=O)C1=C(C)NC(C)=C(C(=O)OC)C1c1ccccc1OCc1c(C)no[n+]1[O-],2,-1,93,3,0,nt
CCc1cc(-c2[nH]ncc2-c2ccc3c(c2)OCO3)c(O)cc1O,3,-3,-1.1*,7,0,nt
O=C1C2ON(c3ccccc3)C(c3cccnc3)C2C(=O)N1c1ccccc1 (stereo not drawn),-2,-5,91,14,-2,90
O=C1OCCC1Sc1nc(-c2ccccc2)cs1 (stereo not drawn),-5,13,104,3,7,87
Cc1nn2c(-c3ccco3)nnc2c2ccccc12,1,7,-1.1*,5,2,125
Cc1onc(-c2ccccc2)c1C(=O)n1nnc2ccccc21,-1,0,2.2*,-4,0,nt
COc1ccc(Nc2nc(C)c3ccccc3n2)cc1,-7,-6,84,-3,3,86
CCn1c(COc2ccc3c(c2)CCCC3)nnc1SCC(=O)Nc1nccs1,1,3,90,-2,5,101
C=CCn1c(=O)c2ccccc2n2c(SCc3cc(=O)n4ccsc4n3)nnc12,-4,-4,-15*,-7,7,nt
CCOC(=O)N1CCC(n2c(=S)[nH]c3cc(OCC)c(OCC)cc3c2=O)CC1,0,8,0.2*,0,-4,nt
Nc1nonc1-c1nc2ccccc2[nH]1,18,41,45,2,52*,86
COc1cccc(NC(=O)N2CCC(C(N)=O)(N3CCCCC3)CC2)c1,0,15,50,-1,-4,40*
O=C(CN1CCN(C(c2ccccc2)c2ccccc2)CC1)N1CCOCC1,-1,8,104,-1,2,nt
COc1ccc(-c2nc(C(N)=O)c3[nH]c(=O)n(-c4cccc(Cl)c4)c3n2)cc1OC,2,21,-12*,0,2,nt
CC1CCc2c(sc3ncnc(N4CCOCC4)c23)C1 (stereo not drawn),-2,nt,-29*,4,5,95
COc1ccc(CN=CC2=C(O)CNC2=O)cc1OC,5,-9,89,-7,3,92
CCOc1ccc(-c2[nH]ncc2Oc2ccccc2OC)c(O)c1,2,22,66,1,3,78
CCOP(=O)(c1ccc(N(C)C)cc1)C(O)c1cc(OC)c(OC)c(OC)c1 (stereo not drawn),2,5,103,12,2,81
Cn1cccc1Cc1nnc(SCC(=O)NCC2CCCO2)n1-c1ccc(F)cc1 (stereo not drawn),1,46*,94,23,8,nt
Cn1c(=O)c2c(-c3ccccc3)n(Cc3cccnc3)cc2n(C)c1=O,-1,11,106,-4,3,108
CCCn1c(Nc2nc3ccccc3n2C)nc2ccccc21,-1,-12,-22*,3,4,9.8*
Fc1ccccc1Cn1nnc2c(-n3ccnc3)ncnc21,9,4,101,3,5,88
Cc1ccc(S(=O)(=O)c2c(C)nn(C(C)(C)C)c2OC(=O)c2ccc(Br)o2)cc1,0,-3,4.1*,-1,1,nt
